Test results as given in PubChem BioAssay (Tox21).
Values joined by “and” are separate entries in the source; they are usually repeats but may differ in a detail not shown here. Equal entries are not always repeated. Results filed as inconclusive are left out. Active and inactive are the calls of the source. Calls come from the whole dose curve; as a rule, active = well fitted curve in the direction sought with a large enough effect in the repeat runs; inconclusive = weak or mixed curves; inactive = no such curve, though single readings can be large; an effect the other way counts as inactive or inconclusive.

Assays:
[1] = qHTS RealTime-Glo MT Cell Viability Assay in HepG2 cells - 40 hour (AID 1224870); note: nearly all actives have a fitted effect of over 50% in size
Outline: (§1)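 HepG2 cells (600/well) mixed with RealTime-Glo MT reagent, settled 5 h at 37 C/5% CO2 before compound addition. Nonlytic NanoLuc luminescence from viable-cell prosubstrate reduction read repeatedly during 40 h treatment at 37 C.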

[2] = A CellTox Green Cytotoxicity Assay to monitor cytotoxicity in HEK293 cells - 40 hour (AID 1224871); note: nearly all actives have a fitted effect of over 45% in size
Outline: (§2)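 Tox21 screen in HEK293: membrane-impermeant cyanine dye fluoresces on binding dead-cell DNA; compound pinned 5 h post-seeding, plates held at 37 C, signal read repeatedly through 40 h.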

[3] = qHTS RealTime-Glo MT Cell Viability Assay in HEK293 cells - 16 hour (AID 1224872); note: nearly all actives have a fitted effect of over 50% in size; note: potency is the fitted concentration of half-maximal effect
Outline: (§3)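 Reads taken at 0, 8, 16, 24, 32 and 40 h from the same wells. HEK293 cells (600/well) carried RealTime-Glo reagents from seeding, with compound added after a 5 h settle at 37 C.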

[4] = qHTS RealTime-Glo MT Cell Viability Assay in HepG2 cells - 8 hour (AID 1224873); note: nearly all actives have a fitted effect of over 55% in size
Outline: as §1

[5] = qHTS RealTime-Glo MT Cell Viability Assay in HEK293 cells - 40 hour (AID 1224874); conditions: RealTime-Glo luminescence; max response: active compounds read low; note: nearly all actives have a fitted effect of over 50% in size; note: potency is the fitted concentration of half-maximal effect
Outline: (§4)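 HEK293 + NanoLuc + prosubstrate, 600 cells/well; 5 h, 37 C/5% CO2; compound 23 nL in DMSO by pintool; 37 C; luminescence read at 0, 8, 16, 24, 32 and 40 h time points.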

[6] = A CellTox Green Cytotoxicity Assay to monitor cytotoxicity in HEK293 cells - 24 hour (AID 1224875); note: series mostly up to about 77 µM; nearly all actives have a fitted effect of over 45% in size
Outline: as §2

[7] = A CellTox Green Cytotoxicity Assay to monitor cytotoxicity in HepG2 cells - 16 hour (AID 1224876); note: nearly all actives have a fitted effect of over 45% in size
Outline: (§5)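 Measurements at 0, 8, 16, 24, 32 and 40 h of treatment captured CellTox Green fluorescence in HepG2 cells that had been co-plated with reagent and preincubated 5 h at 37 C/5% CO2.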

[8] = qHTS RealTime-Glo MT Cell Viability Assay in HepG2 cells - 32 hour (AID 1224877); note: nearly all actives have a fitted effect of over 55% in size
Outline: (§6)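 HepG2 suspension premixed with RealTime-Glo reagents is plated at 600 cells per well and left 5 h at 37 C/5% CO2. Compounds in DMSO then go in, and bioluminescence reflecting viable cell number is recorded over 40 h.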

[9] = A CellTox Green Cytotoxicity Assay to monitor cytotoxicity in HepG2 cells - 24 hour (AID 1224878); note: nearly all actives have a fitted effect of over 45% in size
Outline: as §5

[10] = A CellTox Green Cytotoxicity Assay to monitor cytotoxicity in HepG2 cells - 40 hour (AID 1224879); note: nearly all actives have a fitted effect of over 40% in size
Outline: as §5

[11] = qHTS RealTime-Glo MT Cell Viability Assay in HEK293 cells - 0 hour (AID 1224880)
Outline: as §4

[12] = A CellTox Green Cytotoxicity Assay to monitor cytotoxicity in HEK293 cells - 32 hour (AID 1224881); note: nearly all actives have a fitted effect of over 40% in size
Outline: as §2

[13] = A CellTox Green Cytotoxicity Assay to monitor cytotoxicity in HepG2 cells - 0 hour (AID 1224882); note: nearly all actives have a fitted effect of over 35% in size
Outline: as §5

[14] = A CellTox Green Cytotoxicity Assay to monitor cytotoxicity in HepG2 cells - 32 hour (AID 1224883); note: nearly all actives have a fitted effect of over 50% in size
Outline: as §5

[15] = A CellTox Green Cytotoxicity Assay to monitor cytotoxicity in HEK293 cells - 8 hour (AID 1224884); note: nearly all actives have a fitted effect of over 35% in size
Outline: as §2

[16] = qHTS RealTime-Glo MT Cell Viability Assay in HepG2 cells - 16 hour (AID 1224885); note: nearly all actives have a fitted effect of over 50% in size
Outline: as §6

[17] = qHTS RealTime-Glo MT Cell Viability Assay in HEK293 cells - 24 hour (AID 1224886); note: nearly all actives have a fitted effect of over 50% in size; note: potency is the fitted concentration of half-maximal effect
Outline: as §3

[18] = qHTS RealTime-Glo MT Cell Viability Assay in HEK293 cells - 8 hour (AID 1224887)
Outline: as §4

[19] = A CellTox Green Cytotoxicity Assay to monitor cytotoxicity in HEK293 cells - 16 hour (AID 1224888); note: nearly all actives have a fitted effect of over 35% in size
Outline: as §2

[20] = qHTS RealTime-Glo MT Cell Viability Assay in HepG2 cells - 0 hour (AID 1224889); note: nearly all actives have a fitted effect of over 50% in size
Outline: as §6
% is set by controls: 0 for no effect and ±100 for the full control effect.

Nc1nc(N)nc(-c2ccccc2)n1
inactive: outcome [1] | Potency [2] | Potency [3] | Potency [4] | max response [5] -23.1% and 0.641% | Potency [6] | outcome [7] | outcome [8] | Potency [9] | Potency [10] | outcome [11] | Potency [12] | outcome [13] | Potency [14] | outcome [15] | Potency [16] | Potency [17] | Potency [18] | Potency [19] | Potency [20]

CN/C(=C\[N+](=O)[O-])NCCSCc1csc(CN(C)C)n1
inactive: outcome [1] | Potency [2] | Potency [3] | Potency [4] | max response [5] 2.65% and -4.24% | Potency [6] | outcome [7] | outcome [8] | Potency [9] | Potency [10] | outcome [11] | Potency [12] | outcome [13] | Potency [14] | outcome [15] | Potency [16] | Potency [17] | Potency [18] | Potency [19] | Potency [20]

CCCCCCCCCCCCCCCC(=O)OC(C)C
inactive: outcome [1] | Potency [2] | Potency [3] | Potency [4] | max response [5] 4.79% and -1.72% | Potency [6] | outcome [7] | outcome [8] | Potency [9] | Potency [10] | outcome [11] | Potency [12] | outcome [13] | Potency [14] | outcome [15] | Potency [16] | Potency [17] | Potency [18] | Potency [19] | Potency [20]

CC1(C)NC(=O)NC1=O
inactive: outcome [1] | Potency [2] | Potency [3] | Potency [4] | max response [5] 4.62% and 21.9% | Potency [6] | outcome [7] | outcome [8] | Potency [9] | Potency [10] | outcome [11] | Potency [12] | outcome [13] | Potency [14] | outcome [15] | Potency [16] | Potency [17] | Potency [18] | Potency [19] | Potency [20]

C=C(C)CNCC
inactive: outcome [1] | Potency [2] | Potency [3] | Potency [4] | max response [5] 0.995% and -23.9% | Potency [6] | outcome [7] | outcome [8] | Potency [9] | Potency [10] | outcome [11] | Potency [12] | outcome [13] | Potency [14] | outcome [15] | Potency [16] | Potency [17] | Potency [18] | Potency [19] | Potency [20]

CC(=O)CC(C)(C)O
inactive: outcome [1] | Potency [2] | Potency [3] | Potency [4] | max response [5] 0.169% and 3.54% | Potency [6] | outcome [7] | outcome [8] | Potency [9] | Potency [10] | outcome [11] | Potency [12] | outcome [13] | Potency [14] | outcome [15] | Potency [16] | Potency [17] | Potency [18] | Potency [19] | Potency [20]

CC(C)OP(=O)(CP(=O)(OC(C)C)OC(C)C)OC(C)C
inactive: outcome [1] | Potency [2] | Potency [3] | Potency [4] | max response [5] 4.3% and 0.573% | Potency [6] | outcome [7] | outcome [8] | Potency [9] | Potency [10] | outcome [11] | Potency [12] | outcome [13] | Potency [14] | outcome [15] | Potency [16] | Potency [17] | Potency [18] | Potency [19] | Potency [20]

CC(C)OC(=O)COc1ccc(Cl)cc1Cl
inactive: outcome [1] | Potency [2] | Potency [3] | Potency [4] | max response [5] 8.21% and -2.23% | Potency [6] | outcome [7] | outcome [8] | Potency [9] | Potency [10] | outcome [11] | Potency [12] | outcome [13] | Potency [14] | outcome [15] | Potency [16] | Potency [17] | Potency [18] | Potency [19] | Potency [20]

CCCOC(=O)c1ccccc1
inactive: outcome [1] | Potency [2] | Potency [3] | Potency [4] | max response [5] 4.73% and -2.32% | Potency [6] | outcome [7] | outcome [8] | Potency [9] | Potency [10] | outcome [11] | Potency [12] | outcome [13] | Potency [14] | outcome [15] | Potency [16] | Potency [17] | Potency [18] | Potency [19] | Potency [20]

CN(C)c1ccc(Cc2ccc(N(C)C)cc2)cc1
inactive: outcome [1] | Potency [2] | Potency [4] | Potency [6] | outcome [7] | outcome [8] | Potency [9] | Potency [10] | outcome [11] | Potency [12] | outcome [13] | Potency [14] | outcome [15] | Potency [16] | Potency [19] | Potency [20]
active: Potency [3] 21.9 µM | Potency [5] 19.6 µM and 24.5 µM | Potency [17] 22 µM and 21.9 µM

Nc1ccc(Cl)c(N)c1
inactive: outcome [1] | Potency [2] | Potency [3] | Potency [4] | max response [5] -8.1% and -8.99% | Potency [6] | outcome [7] | outcome [8] | Potency [9] | Potency [10] | outcome [11] | Potency [12] | outcome [13] | Potency [14] | outcome [15] | Potency [16] | Potency [17] | Potency [18] | Potency [19] | Potency [20]

NC(=S)NNC(N)=S
inactive: outcome [1] | Potency [2] | Potency [3] | Potency [4] | max response [5] 7.65% and -11.1% | Potency [6] | outcome [7] | outcome [8] | Potency [9] | Potency [10] | outcome [11] | Potency [12] | outcome [13] | Potency [14] | outcome [15] | Potency [16] | Potency [17] | Potency [18] | Potency [19] | Potency [20]

O=S(=O)(O)c1ccc(N=Nc2c(O)ccc3cc(S(=O)(=O)O)ccc23)cc1
inactive: Potency [2] | Potency [4] | max response [5] -20% | Potency [6] | outcome [7] | Potency [9] | Potency [10] | outcome [11] | Potency [12] | outcome [13] | Potency [14] | outcome [15] | Potency [16] | Potency [17] | Potency [19] | Potency [20]
